Assay results taken from the supplement of paper PMC10849652.
Targets with a hit are over-represented here; the source holds about 7,900 in all. About 0.6% of all pairs of compound and target were hits.

compound: Cc1ccc(NC(=O)c2ccc(CN3CC[C@H](N(C)C)C3)c(C(F)(F)F)c2)cc1Nc1nccc(-c2cncnc2)n1 [bafetinib]; assay: log2 fold change, soluble protein after heating vs DMSO (PISA); higher = thermal stabilisation; K562 cells, 10 uM, 30 min; active = over 0.2 and 3.5 SD of the protein, either way, in both replicates (recomputed)
Summary of the method: (§1)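 K562 cells (2×10^6 cells/mL) were treated with 10 μM compound for 30 min, and aliquots were heated for 3 min over 48°C-58°C. Pooled aliquots were extracted in PBS with 0.5% NP-40 at 4°C, and the supernatant after 21,000xg for 90 min was measured by TMTpro 16plex LC-MS/MS with channel sums equalised. Reported thermal stability, relative to control samples and from duplicates, is a log2 fold change.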

Chain of UniProt P48507 (P48507 whole entry, looked up): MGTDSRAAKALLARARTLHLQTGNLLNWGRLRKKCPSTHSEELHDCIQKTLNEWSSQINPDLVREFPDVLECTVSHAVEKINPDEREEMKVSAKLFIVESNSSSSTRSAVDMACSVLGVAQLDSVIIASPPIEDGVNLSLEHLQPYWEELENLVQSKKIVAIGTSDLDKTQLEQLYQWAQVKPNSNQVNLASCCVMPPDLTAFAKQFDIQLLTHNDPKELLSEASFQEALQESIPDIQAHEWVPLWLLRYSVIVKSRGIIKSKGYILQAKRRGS
Chain of UniProt P60520 (P60520 whole entry, looked up): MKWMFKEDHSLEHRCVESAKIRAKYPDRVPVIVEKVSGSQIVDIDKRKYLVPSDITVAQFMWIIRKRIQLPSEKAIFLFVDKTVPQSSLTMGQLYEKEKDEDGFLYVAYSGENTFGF
Chain of UniProt O43824 (O43824 whole entry, looked up): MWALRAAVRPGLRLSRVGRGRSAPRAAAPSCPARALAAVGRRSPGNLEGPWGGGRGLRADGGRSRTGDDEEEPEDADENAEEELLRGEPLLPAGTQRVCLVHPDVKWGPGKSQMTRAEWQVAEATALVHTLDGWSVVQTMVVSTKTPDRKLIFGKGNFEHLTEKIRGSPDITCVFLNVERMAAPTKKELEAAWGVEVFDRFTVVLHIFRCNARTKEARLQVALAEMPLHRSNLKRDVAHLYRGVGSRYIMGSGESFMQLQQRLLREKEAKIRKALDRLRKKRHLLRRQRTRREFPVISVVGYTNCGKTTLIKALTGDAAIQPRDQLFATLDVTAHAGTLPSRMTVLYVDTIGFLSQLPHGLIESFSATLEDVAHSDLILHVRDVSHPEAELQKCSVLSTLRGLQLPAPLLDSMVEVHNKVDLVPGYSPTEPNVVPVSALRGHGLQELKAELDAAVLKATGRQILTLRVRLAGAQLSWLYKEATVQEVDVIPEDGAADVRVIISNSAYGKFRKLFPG
Chain of UniProt Q7Z4Q2 (Q7Z4Q2 whole entry, looked up): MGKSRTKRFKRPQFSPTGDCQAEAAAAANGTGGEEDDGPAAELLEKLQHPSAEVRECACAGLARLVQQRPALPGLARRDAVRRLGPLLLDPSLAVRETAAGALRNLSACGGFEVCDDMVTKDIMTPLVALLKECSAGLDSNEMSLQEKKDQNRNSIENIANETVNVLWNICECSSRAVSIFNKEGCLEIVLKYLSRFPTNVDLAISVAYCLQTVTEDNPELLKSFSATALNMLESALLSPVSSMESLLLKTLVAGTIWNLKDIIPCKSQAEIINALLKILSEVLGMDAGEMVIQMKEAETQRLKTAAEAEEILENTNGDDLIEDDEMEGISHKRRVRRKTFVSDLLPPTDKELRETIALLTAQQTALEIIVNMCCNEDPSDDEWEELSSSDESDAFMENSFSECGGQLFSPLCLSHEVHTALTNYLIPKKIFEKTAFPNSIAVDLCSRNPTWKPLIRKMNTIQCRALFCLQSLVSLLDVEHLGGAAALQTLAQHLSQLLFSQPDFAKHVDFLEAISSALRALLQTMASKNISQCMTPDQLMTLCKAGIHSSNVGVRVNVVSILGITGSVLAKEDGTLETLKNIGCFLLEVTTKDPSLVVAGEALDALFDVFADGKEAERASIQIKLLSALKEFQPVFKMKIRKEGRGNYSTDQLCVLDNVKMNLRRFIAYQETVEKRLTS
Chain of UniProt P52657 (P52657 whole entry, looked up): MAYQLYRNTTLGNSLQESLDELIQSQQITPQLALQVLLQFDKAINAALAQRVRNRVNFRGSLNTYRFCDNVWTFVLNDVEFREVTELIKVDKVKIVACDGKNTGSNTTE
Chain of UniProt Q86VQ1 (Q86VQ1 whole entry, looked up): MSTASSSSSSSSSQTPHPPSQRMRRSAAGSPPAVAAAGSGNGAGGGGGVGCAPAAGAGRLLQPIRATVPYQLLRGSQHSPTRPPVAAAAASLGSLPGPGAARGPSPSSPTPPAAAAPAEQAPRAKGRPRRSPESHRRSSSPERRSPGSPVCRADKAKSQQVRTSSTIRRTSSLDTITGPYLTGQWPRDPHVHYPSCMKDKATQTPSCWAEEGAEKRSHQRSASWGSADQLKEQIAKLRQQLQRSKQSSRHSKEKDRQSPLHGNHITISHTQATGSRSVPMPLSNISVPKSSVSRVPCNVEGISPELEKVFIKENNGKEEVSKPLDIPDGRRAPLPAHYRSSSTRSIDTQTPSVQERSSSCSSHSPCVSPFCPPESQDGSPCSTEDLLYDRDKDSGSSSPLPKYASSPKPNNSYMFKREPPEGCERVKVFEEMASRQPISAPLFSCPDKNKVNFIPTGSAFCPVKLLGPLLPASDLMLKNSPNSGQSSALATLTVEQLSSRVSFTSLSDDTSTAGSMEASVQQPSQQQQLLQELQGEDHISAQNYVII
Chain of UniProt O00458 (O00458 whole entry, looked up): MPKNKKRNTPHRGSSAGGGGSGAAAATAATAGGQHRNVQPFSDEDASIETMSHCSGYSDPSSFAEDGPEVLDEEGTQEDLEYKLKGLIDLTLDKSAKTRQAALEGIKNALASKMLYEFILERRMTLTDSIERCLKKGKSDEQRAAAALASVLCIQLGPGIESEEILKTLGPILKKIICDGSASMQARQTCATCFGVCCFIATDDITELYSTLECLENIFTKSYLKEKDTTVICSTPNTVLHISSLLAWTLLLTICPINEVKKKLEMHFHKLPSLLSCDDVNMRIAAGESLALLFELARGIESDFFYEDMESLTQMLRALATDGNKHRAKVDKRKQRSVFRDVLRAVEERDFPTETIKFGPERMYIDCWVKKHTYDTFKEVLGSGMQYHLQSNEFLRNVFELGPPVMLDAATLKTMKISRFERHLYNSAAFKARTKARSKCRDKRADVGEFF
Chain of UniProt Q13907 (Q13907 whole entry, looked up): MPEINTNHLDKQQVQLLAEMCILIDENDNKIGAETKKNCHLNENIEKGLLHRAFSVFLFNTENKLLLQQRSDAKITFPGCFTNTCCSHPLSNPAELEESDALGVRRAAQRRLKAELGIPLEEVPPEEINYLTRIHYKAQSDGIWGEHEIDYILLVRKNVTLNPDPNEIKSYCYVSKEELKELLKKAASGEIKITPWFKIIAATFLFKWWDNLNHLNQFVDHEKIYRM
Chain of UniProt Q9BYC5 (Q9BYC5 whole entry, looked up): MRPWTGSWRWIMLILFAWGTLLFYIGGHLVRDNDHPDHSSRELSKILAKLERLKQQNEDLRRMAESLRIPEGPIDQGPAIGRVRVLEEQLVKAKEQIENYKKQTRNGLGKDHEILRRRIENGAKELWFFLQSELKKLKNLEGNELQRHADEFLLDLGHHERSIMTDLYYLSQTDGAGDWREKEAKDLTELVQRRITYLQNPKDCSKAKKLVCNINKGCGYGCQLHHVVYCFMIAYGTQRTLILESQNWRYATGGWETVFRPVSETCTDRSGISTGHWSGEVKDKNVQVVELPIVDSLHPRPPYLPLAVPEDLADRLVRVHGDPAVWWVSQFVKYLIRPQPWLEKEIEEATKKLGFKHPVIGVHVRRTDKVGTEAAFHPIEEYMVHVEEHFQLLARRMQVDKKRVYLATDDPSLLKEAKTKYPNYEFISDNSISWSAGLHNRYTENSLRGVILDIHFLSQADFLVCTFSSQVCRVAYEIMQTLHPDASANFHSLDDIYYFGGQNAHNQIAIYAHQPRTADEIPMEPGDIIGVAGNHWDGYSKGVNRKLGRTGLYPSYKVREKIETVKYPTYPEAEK
Chain of UniProt Q53R41 (Q53R41 whole entry, looked up): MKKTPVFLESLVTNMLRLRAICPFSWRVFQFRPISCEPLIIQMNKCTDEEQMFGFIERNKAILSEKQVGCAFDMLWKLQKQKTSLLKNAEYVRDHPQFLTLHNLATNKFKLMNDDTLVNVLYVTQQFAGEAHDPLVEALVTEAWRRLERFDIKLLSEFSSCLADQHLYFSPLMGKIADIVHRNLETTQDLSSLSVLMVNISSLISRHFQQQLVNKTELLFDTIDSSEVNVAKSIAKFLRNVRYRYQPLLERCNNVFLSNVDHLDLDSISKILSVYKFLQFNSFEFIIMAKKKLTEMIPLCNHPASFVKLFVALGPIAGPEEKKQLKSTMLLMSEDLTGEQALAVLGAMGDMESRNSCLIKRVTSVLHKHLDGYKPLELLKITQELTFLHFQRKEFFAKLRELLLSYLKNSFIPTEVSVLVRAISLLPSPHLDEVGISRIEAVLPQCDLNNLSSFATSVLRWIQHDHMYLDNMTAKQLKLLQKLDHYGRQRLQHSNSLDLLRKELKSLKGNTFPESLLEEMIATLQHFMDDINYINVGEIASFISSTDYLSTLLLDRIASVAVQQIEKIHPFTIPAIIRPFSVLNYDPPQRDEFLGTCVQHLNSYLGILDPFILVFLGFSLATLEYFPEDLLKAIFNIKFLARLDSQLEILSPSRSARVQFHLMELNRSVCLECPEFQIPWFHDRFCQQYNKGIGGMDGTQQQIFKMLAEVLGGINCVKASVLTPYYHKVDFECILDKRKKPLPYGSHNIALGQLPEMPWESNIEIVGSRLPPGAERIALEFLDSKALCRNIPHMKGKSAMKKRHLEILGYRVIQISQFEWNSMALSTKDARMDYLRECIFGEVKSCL
Chain of UniProt O76003 (O76003 whole entry, looked up): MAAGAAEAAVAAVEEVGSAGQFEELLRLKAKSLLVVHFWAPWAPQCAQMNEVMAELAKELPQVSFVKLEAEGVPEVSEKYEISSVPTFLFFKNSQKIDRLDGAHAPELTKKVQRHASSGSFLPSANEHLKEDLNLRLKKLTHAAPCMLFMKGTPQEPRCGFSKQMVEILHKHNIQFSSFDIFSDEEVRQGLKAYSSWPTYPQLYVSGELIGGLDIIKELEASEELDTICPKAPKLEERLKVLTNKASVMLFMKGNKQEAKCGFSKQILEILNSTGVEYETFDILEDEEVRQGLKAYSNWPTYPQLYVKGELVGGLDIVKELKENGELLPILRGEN
Chain of UniProt Q00688 (Q00688 whole entry, looked up): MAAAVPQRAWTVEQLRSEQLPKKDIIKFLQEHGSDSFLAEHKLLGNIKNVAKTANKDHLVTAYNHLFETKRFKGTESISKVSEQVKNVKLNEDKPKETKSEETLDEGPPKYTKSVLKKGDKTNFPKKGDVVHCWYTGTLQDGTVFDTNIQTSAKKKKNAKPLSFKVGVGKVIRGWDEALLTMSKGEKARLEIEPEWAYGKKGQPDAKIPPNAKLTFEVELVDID

log2 fold change, active:
GTPBP6 (UniProt O43824) -0.706

log2 fold change, inactive:
FUT8 (UniProt Q9BYC5) -0.062
GLCCI1 (UniProt Q86VQ1) -0.074
FAT1 (UniProt Q14517) -0.061
GLRX3 (UniProt O76003) -0.04
IFRD1 (UniProt O00458) 0.118
IDI1 isoform 2 (UniProt Q13907) -0.019
HEATR3 (UniProt Q7Z4Q2) 0.058
GABARAPL2 (UniProt P60520) -0.168
GCLM (UniProt P48507) 0.016
GTF2A2 (UniProt P52657) -0.032
FASTKD1 (UniProt Q53R41) 0.098

compound: Cc1cccc(CC(=O)N2CCc3c2ccc(-c2cn(C)c4ncnc(N)c24)c3F)n1; assay: as above
Summary of the method: as §1

log2 fold change, inactive:
GABPA (UniProt Q06546) 0.034
FRA10AC1 isoform 3 (UniProt Q70Z53) 0.018
GINS2 (UniProt Q9Y248) 0.106
GNAS (UniProt Q5JWF2) -0.001
GYS1 (UniProt P13807) 0.011
HEXB (UniProt P07686) -0.04
HDAC1 (UniProt Q13547) -0.046
FKBP4 (UniProt Q02790) 0.017
GATD1 (UniProt Q8NB37) -0.021
GSTT1 (UniProt P30711) -0.144
HDAC10 (UniProt Q969S8) -0.073
GPD1 (UniProt P21695) -0.123
HDAC2 (UniProt Q92769) -0.046
FKBP3 (UniProt Q00688) -0.03
HDAC7 isoform 5 (UniProt Q8WUI4) 0.033
FBXO9 (UniProt Q9UK97) 0.234
GOPC (UniProt Q9HD26) -0.131
GNL3 (UniProt Q9BVP2) -0.078
GIGYF2 (UniProt Q6Y7W6) 0.045
GSTP1 (UniProt P09211) -0.021
GNL1 (UniProt P36915) 0.019
GTF3A (UniProt Q92664) -0.026
GEMIN2 (UniProt O14893) -0.124
FUT8 (UniProt Q9BYC5) -0.042
GLCCI1 (UniProt Q86VQ1) 0.037
FAT1 (UniProt Q14517) 0.044
GLRX3 (UniProt O76003) 0.025
IFRD1 (UniProt O00458) -0.031
IDI1 isoform 2 (UniProt Q13907) -0.038
GABARAPL2 (UniProt P60520) 0.096
GTPBP6 (UniProt O43824) -0.072
GCLM (UniProt P48507) 0.072
GTF2A2 (UniProt P52657) -0.036
FASTKD1 (UniProt Q53R41) -0.021

log2 fold change, active:
HEATR3 (UniProt Q7Z4Q2) 0.389

compound: Cc1cn(-c2cc(NC(=O)c3ccc(C)c(Nc4nccc(-c5cccnc5)n4)c3)cc(C(F)(F)F)c2)cn1 [nilotinib]; assay: as above
Summary of the method: as §1

log2 fold change, inactive:
GABPA (UniProt Q06546) -0.103
FRA10AC1 isoform 3 (UniProt Q70Z53) -0.034
GINS2 (UniProt Q9Y248) -0.024
GNAS (UniProt Q5JWF2) 0.103
GYS1 (UniProt P13807) 0.237
HEXB (UniProt P07686) 0.002
HDAC1 (UniProt Q13547) -0.023
FKBP4 (UniProt Q02790) -0.05
GATD1 (UniProt Q8NB37) 0.059
GSTT1 (UniProt P30711) 0.056
HDAC10 (UniProt Q969S8) -0.118
GPD1 (UniProt P21695) -0.104
HDAC2 (UniProt Q92769) -0.01
FKBP3 (UniProt Q00688) 0.028
HDAC7 isoform 5 (UniProt Q8WUI4) 0.024
FBXO9 (UniProt Q9UK97) 0.087
GOPC (UniProt Q9HD26) 0.009
GNL3 (UniProt Q9BVP2) -0.007
GIGYF2 (UniProt Q6Y7W6) -0.161
GSTP1 (UniProt P09211) -0.018
GNL1 (UniProt P36915) -0.024
GTF3A (UniProt Q92664) 0.042
GEMIN2 (UniProt O14893) -0.045
FUT8 (UniProt Q9BYC5) -0.008
GLCCI1 (UniProt Q86VQ1) 0.073
FAT1 (UniProt Q14517) 0.013
GLRX3 (UniProt O76003) -0.048
IFRD1 (UniProt O00458) 0.165
IDI1 isoform 2 (UniProt Q13907) 0.049
HEATR3 (UniProt Q7Z4Q2) -0.045
GABARAPL2 (UniProt P60520) -0.015
GTPBP6 (UniProt O43824) 0.13
GCLM (UniProt P48507) -0.101
GTF2A2 (UniProt P52657) -0.025
FASTKD1 (UniProt Q53R41) -0.183
